Measurements from PubChem BioAssay AID1985 (Southern Research Specialized Biocontainment Screening …, 2009).
Out of some 2,300 compounds screened, about 1,000 (43%) were called active. So high a share suggests a set chosen from earlier hits. The list shows a part of the results. Results with a measured potency or affinity are listed apart. A number with no mark means an inactive call. The rule behind the calls is not given here.

Test: PhoP regulon inhibitor project modified counter assay, GFP fluorescence readout, dose response (AID 1985)
Conditions: S. Typhi, 4 h; series mostly up to 150 µM; inhibition: at the top concentration

| Compound | inhibition |
| --- | --- |
| O=C(/C=C/c1ccccc1)NC(=S)N1CCSCC1 | -10.6% |
| O=C(/C=C/c1ccccc1)OCc1cnc(Cl)s1 | -4.85% |
| COC(=O)c1cc2nc(-c3ccccc3)cc(C)n2n1 | 14.7% |
| CCC(C)n1c(SCC(=O)NCc2ccco2)nnc1-c1cccc(S(=O)(=O)N2CCOCC2)c1 (configuration not stated) | 15.2% |
| COC(=O)c1ccccc1NC(=O)CSc1ncn[nH]1 | -15.8% |
| COc1cccc(C(=O)Nc2cccc(SC)c2)c1 | 8.22% |
| CSc1cccc(NC(=O)/C=C/c2ccco2)c1 | 23.1% |
| Cc1ccc(-c2c[n+](Cc3ccc(Cl)c(Cl)c3)c3n2CCC3)cc1 | -16.3% |
| CC1CCCC(NC(=O)COC(=O)Cc2c[nH]c3ccccc23)C1C (configuration not stated) | -10.8% |
| CCC(=O)Nc1nc(C)c(C(=O)N2CCCCC2)s1 | 8.55% |
| CC(/C=C\c1cccnc1)=C/C(=O)O | 1.58% |
| O=C(N/N=C/c1cccnc1)c1ccc(F)cc1 | 2.11% |
| Cc1ccc(C(C)C)c(OCCNC(=O)c2ccccc2O)c1 | 29.6% |
| O=C(Nc1ncccc1O)c1c(O)c2ccccc2[nH]c1=O | 17.4% |
| CCC(Sc1nccn1C)C(=O)Nc1nnc(C)s1 (configuration not stated) | -7.61% |
| Cc1ccc(-c2noc(CN3CCCCC3)n2)cc1 | -29.6% |
| OCCN1CCN(Cc2cc(Cl)c3cccnc3c2O)CC1 | 39.2% |
| Cc1nc(N2CCOCC2)c2c(C)c(C(=O)Nc3ccccc3C(F)(F)F)sc2n1 | 21.2% |
| O=c1c2ccccc2nc(COc2ccccc2)n1/N=C/c1ccc(O)cc1O | 15.7% |

| Compound | inhibition |
| --- | --- |
| CCn1c(SCC(=O)Nc2oc(-c3ccccc3)c(-c3ccccc3)c2C#N)nnc1-c1ccco1 | 30% |
| CCCC(CCC)C(=O)NCCN1CCOCC1 | -18.2% |
| COc1cccc(-c2ccc(SCc3ccccn3)nn2)c1 | -17.4% |
| Fc1ccc(/C=N/Nc2nc3ccccc3[nH]2)cc1F | 21.8% |
| CC1CCN(CCOCCOc2ccc(Br)cc2Cl)CC1 | 21.5% |
| COC(=O)c1cc2sccc2n1Cc1nc(-c2ccc(OC)cc2)oc1C | -9.46% |
| Oc1c(CN2CCN(c3ccccn3)CC2)cc(Cl)c2cccnc12 | 6.65% |
| Cc1cc2cc(CNC(=O)C(C)Oc3ccccc3)ccc2n1C (configuration not stated) | -17.3% |
| CNCCCC1c2ccccc2C=Cc2ccccc21 | 37.2% |
| COc1cc(OC)c(C2CC(=O)N3CN(c4ccccc4)CSC3=C2C#N)cc1OC (configuration not stated) | 0.55% |
| COc1ccccc1-c1nc(C(F)(F)F)c(OC)o1 | -6.77% |
| Cc1nc(C)c(-c2ccc(SCc3ccccc3F)nn2)s1 | -17.5% |
| NC(=O)c1cc(S(=O)(=O)Nc2cccc(F)c2)co1 | 23.2% |
| O=C(NC1=NCCS1)c1cccc2ccccc12 | -30.7% |
| CCn1ncc(/C=N\NC(=O)c2csc3ccccc23)c1C | -13.8% |
| Cc1c(/C=N/NC(=O)c2sc3ccccc3c2Cl)cnn1C | 12.1% |
| COc1ccc(C(=O)N/N=C/c2cccnc2)cc1 | 32.4% |
| O=C(NC1CC1)C1CCN(C2CCN(C(=O)Cc3ccc(F)cc3)CC2)CC1 | -0.34% |
| CN1C(=O)N2CN(C3CCCCC3)CN3C(=O)N(C)C1C23 (configuration not stated) | 26.2% |

| Compound | inhibition |
| --- | --- |
| CCn1nccc1C(=O)Nc1cc(Cl)cc(Cl)c1 | 14.2% |
| O=C(CCN1CCN(c2ccccc2)CC1)c1ccc(Cl)cc1 | 27% |
| O=C(C[n+]1cn(C(F)F)c2ccccc21)c1ccc(Br)cc1 | -42.7% |
| O=C(c1cccs1)N1CCC(N2CCN(c3ccccc3)CC2)CC1 | 0.94% |
| CCOC(=O)N1CCN(CC(=O)Nc2ccc(F)cc2F)CC1 | -11% |
| CCOC(=O)N1CCN(CCC(=O)c2ccc(Br)cc2)CC1 | 36.8% |
| COc1ccc(C(=O)N2CCN(C(=O)Cc3ccccc3)CC2)cc1OC | -8.35% |
| O=C(CCN1CCC(c2ccccc2)C1)c1ccc2c(c1)OCCO2 (configuration not stated) | -0.06% |
| O=c1[nH]n(-c2ccccc2)c(=O)c2ccccc12 | 25.6% |
| CCOc1ccc(S(=O)(=O)N2CCC(C(=O)NCCN3CCOCC3)CC2)cc1C | 10.5% |
| O=c1c2ccccc2ncn1Cc1ccc(Cl)cc1 | -17.5% |
| CC(=O)C1=C(O)C(=O)N(CCN2CCOCC2)C1c1ccccc1 (configuration not stated) | 6.14% |
| CCc1ccc(C(=O)CC2(O)C(=O)N(CN3CCOCC3)c3ccccc32)cc1 (configuration not stated) | 19.9% |
| O=C(COC(=O)/C=C/c1cccc(C(F)(F)F)c1)NCc1ccccc1 | -28.6% |
| CCC[C@H](CN[C@@H](CNC)[C@H](C)CC)NCCc1cc(C(F)(F)F)cc(C(F)(F)F)c1 | -3.97% |
| COc1cc2c3cc1Oc1cc(ccc1O)C[C@@H]1c4c(cc(OC)c(O)c4Oc4ccc(cc4)C[C@H]3N(C)CC2)CCN1C | 3.53% |
| Cc1ccc(C(C[N+](=O)[O-])n2nc(C)cc2C)cc1 (configuration not stated) | 35% [at 75 µM] |
| CCN1C(=O)NC(c2ccccc2)C1=O (configuration not stated) | 18% |
| CCN(CC)CCCCCCCCOC(=O)c1cc(OC)c(OC)c(OC)c1 | -1.68% |
